# Results: PubChem BioAssay (NCI)
# About 83,000 compounds went through this panel and 20% of them were active in at least one assay; those are over-represented in the sample as a whole.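 Cells were grown in 96-well plates and exposed to the test compound at a single concentration for 48 hours; results are reported as percent growth, with values below 10 considered active.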 Values without a mark were called inactive. Calls of active or inactive are those of the source.
# Experiments:
# Experiment in all cases: NCI-60 one-dose screen, 48 h (100 = growth as untreated, 0 = no growth, -100 = all killed)
# Conditions in all cases: 10 µM
# NCI-H23 lung = test system: NCI-H23 lung
# NCI-H226 lung = test system: NCI-H226 lung
# HOP-62 NSCLC = test system: HOP-62 NSCLC
# NCI-H460 lung = test system: NCI-H460 lung
# HOP-92 NSCLC = test system: HOP-92 NSCLC
# NCI-H522 lung = test system: NCI-H522 lung
# 786-0 renal = test system: 786-0 renal
# COLO 205 colon = test system: COLO 205 colon
# DU-145 prostate = test system: DU-145 prostate
# K-562 leukemia = test system: K-562 leukemia
# MALME-3M melanoma = test system: MALME-3M melanoma
# MDA-MB-231 breast = test system: MDA-MB-231 breast
# RXF 393 renal = test system: RXF 393 renal
# SF-268 CNS = test system: SF-268 CNS
# SF-295 CNS = test system: SF-295 CNS
# SF-539 CNS = test system: SF-539 CNS
# UACC-257 melanoma = test system: UACC-257 melanoma
# M14 melanoma = test system: M14 melanoma
# A549/ATCC NSCLC = test system: A549/ATCC NSCLC
Compound,growth (NCI-H23 lung),growth (NCI-H226 lung),growth (HOP-62 NSCLC),growth (NCI-H460 lung),growth (HOP-92 NSCLC),growth (NCI-H522 lung),growth (786-0 renal),growth (COLO 205 colon),growth (DU-145 prostate),growth (K-562 leukemia),growth (MALME-3M melanoma),growth (MDA-MB-231 breast),growth (RXF 393 renal),growth (SF-268 CNS),growth (SF-295 CNS),growth (SF-539 CNS),growth (UACC-257 melanoma),growth (M14 melanoma),growth (A549/ATCC NSCLC) [%]
CCOC(=O)c1cc(C(=O)c2cc(OC)cc(OC)c2)n2ncc3ccccc3c12,41.9%,59.1%,42.6%,7.07% (active),32.4%,2.64% (active),5.34% (active),19.1%,46.4%,5.75% (active),41.9%,42.9%,29.1%,46.9%,8.71% (active),11.5%,49%,15.7%,
COc1cc2cc(Oc3ccc(NC(=O)c4cc(C(F)(F)F)cc(C(F)(F)F)c4)cc3)c(C)nc2cc1OC,32.6%,53.6%,84.7%,26.9%,-6.21% (active),34%,64.5%,51.7%,60.4%,23.3%,73.7%,59.2%,56.8%,74.7%,6.46% (active),75.2%,60.4%,61.6%,
CC(=O)N[C@H](C(=O)N[C@@H](CCCNC(=N)N)C(=O)N[C@@H](CCCCN)C(=O)N[C@@H](CCCNC(=N)N)C(=O)N[C@]1(C)CCCCCC/C=C\CCC[C@@](C)(C(=O)N[C@@H](CCCNC(=N)N)C(=O)N[C@@H](CCC(=O)O)C(=O)N[C@@H](CC(C)C)C(=O)N[C@H](C(=O)N[C@@H](CCC(=O)O)C(N)=O)C(C)C)NC(=O)[C@H](CCC(N)=O)NC(=O)[C@H](CC(C)C)NC(=O)[C@H](CC(C)C)NC(=O)[C@H](CCCNC(=N)N)NC(=O)[C@H](CCCNC(=N)N)NC(=O)[C@H](CC(C)C)NC1=O)C(C)C,1.83% (active),9.55% (active),-31.5% (active),-9.29% (active),-63.6% (active),28.7%,-51.4% (active),-29.5% (active),-72.7% (active),-18.8% (active),-28.7% (active),-39.5% (active),-51.5% (active),-51.5% (active),14.3%,-47% (active),,-41.9% (active),
Nc1ccc(/C=N/Nc2ccnc3c(O)cccc23)c2cccnc12,74.6%,84%,64.4%,25.9%,88.1%,41.3%,50.7%,104%,37.4%,0.593% (active),101%,0.678% (active),55.8%,43.5%,84.8%,67.7%,105%,53.8%,
CS(=O)(=O)c1nccc(-c2c(-c3cccc(OCCc4ccccc4)c3)nc3sccn23)n1,95.6%,81.4%,93%,106%,,90.5%,108%,103%,108%,95.5%,102%,93.7%,118%,106%,109%,103%,101%,114%,101
COc1cccc2ccc(CC(O)(c3ccccc3)c3ccccc3)nc12,89.6%,71.2%,86.8%,90.8%,,93.5%,96.7%,95.4%,98.1%,91.9%,101%,85%,108%,93.7%,86.4%,103%,95.5%,94.3%,95.5
O=C1CC(SC(=S)C2CCCC2=O)C(=O)N1 (stereo unspecified),98.4%,92.4%,106%,104%,,109%,95.7%,116%,108%,98%,104%,105%,115%,102%,104%,104%,90.4%,101%,101
CSc1nc(S(C)(=O)=O)nc2[nH]c(=O)[nH]c12,98.8%,101%,98.2%,116%,97.5%,,107%,106%,116%,108%,,89.7%,110%,101%,,99.1%,105%,96.7%,106
O=C(/C=C/C=C/c1c(C2CC2)nc2ccccc2c1-c1ccc(F)cc1)c1cccs1,20.7%,-53.6% (active),24.2%,-7.38% (active),,2.39% (active),19.6%,-55% (active),20.4%,5.43% (active),-35.1% (active),25.1%,-54.2% (active),43.4%,18.3%,-32.8% (active),-35.4% (active),3.19% (active),20.6
O=C(CCC(C(=O)c1ccccc1)c1ccccc1)c1ccccc1 (stereo unspecified),78.6%,83.1%,76.8%,76.2%,,3.51% (active),82.7%,79.7%,86.4%,18.7%,43.4%,77.9%,78%,85%,36.9%,99.9%,90.5%,52.2%,61.9
COc1ccc(/C=C/c2nnc(/C=C/c3ccc(OC)c(OC)c3)o2)cc1OC,25.4%,63.5%,35.3%,15.6%,,9.91% (active),12.8%,22%,49.2%,14.8%,57.1%,17.8%,27.4%,41.9%,12.5%,-11.8% (active),,5.44% (active),32
COc1cc(/C=C/c2cc(/C=C/c3ccc(O)c(OC)c3)[nH]c(=O)n2)ccc1O,62.8%,76.2%,70.8%,69.7%,,54.6%,82.6%,51.8%,80.4%,42%,53.6%,54.2%,23.7%,48.2%,92.8%,69%,62.5%,75.5%,71.7
N#CC1=C(N)Oc2cc(N)ccc2C1c1cccnc1 (stereo unspecified),92.1%,101%,92.7%,97.5%,,75%,90.7%,113%,104%,83.3%,98.6%,101%,108%,93.4%,99.7%,96.1%,109%,87.3%,100
CS(=O)(=O)c1nccc(-c2c(-c3cccc(OCc4ccc(F)cc4)c3)nc3sccn23)n1,53%,55.5%,90.1%,98.8%,,24.4%,79.5%,91.2%,-53.8% (active),47.3%,60.4%,77.5%,79.6%,90.2%,105%,104%,17%,71.2%,104
Cc1ccc(/C=C/C(=O)C(=O)/C=C/c2ccc(C)cc2)cc1,95.4%,107%,109%,104%,,81.7%,96.9%,110%,112%,95.2%,96.8%,106%,117%,108%,101%,96.2%,,95.2%,86.2
COc1cc(-c2nn(-c3cccc(NC(=O)CCNc4ccc(N5CCOCC5)cc4)c3)cc2-c2ccncc2)ccc1Cl,13.2%,25.9%,27.1%,4.77% (active),,11.9%,19.1%,1.38% (active),29.2%,11.2%,21.9%,-9.17% (active),20.9%,31.8%,13.4%,29.1%,20.1%,2.71% (active),17.5
CC[C@@H](C(=O)[C@H](C)[C@H](O)[C@@H](C)[C@H]1O[C@H]([C@@H](CC)C(=O)O)CC[C@H]1C)C1O[C@]2(C=C[C@@H](O)[C@]3(CC[C@@](C)([C@H]4CC[C@](O)(CC)[C@H](C)O4)O3)O2)[C@H](C)C[C@@H]1C (stereo partly specified),13.4%,21.4%,36.9%,11.4%,,-4.35% (active),27.1%,8.73% (active),51.3%,6.72% (active),-83.6% (active),17.3%,-8.61% (active),38%,-12.6% (active),2.48% (active),35.3%,-38.8% (active),20.8
